Assay results published in PubChem BioAssay (NCI).
This is part of a sample that, as a whole, favours compounds with a hit. Of some 79,000 tested, about 15% had one in any assay. Calls of active or inactive are those of the source. Cut-off read from the data, not from the text of the source: active = growth inhibition above about 70%; inactive = the rest.

What was measured:
[1] = NCI Yeast Anticancer Drug Screen. Data for the rad52 strain (AID 147);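 note: 0% = growth of vehicle-treated control cultures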; conditions: S. cerevisiae rad52 mutant growth inhibition, stronger effect = higher value
How it was run: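 Growth of repair-deficient yeast cells was compared between compound-treated and vehicle-treated cultures to give percent inhibition.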

[2] = NCI Yeast Anticancer Drug Screen. Data for the wt1 strain (AID 149);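 note: 0% = growth of vehicle-treated wt1 cultures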; conditions: S. cerevisiae wt1 strain (SPY 50644) growth inhibition, stronger effect = higher value
How it was run: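 Growth inhibition read against vehicle controls after compound exposure of the wt1 yeast strain.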

[3] = NCI Yeast Anticancer Drug Screen. Data for the rad50EPP+ strain (AID 151);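 note: 0% = growth of vehicle-treated control cultures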; conditions: S. cerevisiae rad50 mutant strain, stronger effect = higher value
How it was run: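 Measured: growth inhibition of rad50EPP+ yeast. Reference: vehicle-treated controls. Screen uses strains with defined genetic alterations in DNA damage repair or cell cycle control.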

[4] = NCI Yeast Anticancer Drug Screen. Data for the mgt1 strain (AID 153); conditions: S. cerevisiae mgt1 mutant growth inhibition, stronger effect = higher value
How it was run: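 Compounds were applied to mgt1 mutant yeast, and growth was then compared against vehicle-treated control cultures to give percent inhibition.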

[5] = NCI Yeast Anticancer Drug Screen. Data for the rad50 strain (AID 155);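 note: 0% = growth of vehicle-only cultures of the same strain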; conditions: S. cerevisiae rad50 strain growth inhibition, stronger effect = higher value
How it was run: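 Readout: growth inhibition relative to vehicle-treated cultures. Compound exposure was carried out in a genetically defined yeast strain deficient in DNA damage repair.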

[6] = NCI Yeast Anticancer Drug Screen. Data for the mec2-1 strain (AID 157); conditions: S. cerevisiae mec2-1 strain, stronger effect = higher value
How it was run: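 Compounds were applied to mec2-1 yeast cells. Their growth was then compared with that of vehicle-treated cultures to give growth inhibition.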

[7] = NCI Yeast Anticancer Drug Screen. Data for the rad14 strain (AID 159);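 note: 0% = growth of vehicle-treated control cultures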; conditions: S. cerevisiae rad14 strain growth inhibition, stronger effect = higher value
How it was run: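 Growth inhibition vs vehicle controls; genetically altered yeast strain (DNA damage repair defect) treated with test compounds.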

[8] = NCI Yeast Anticancer Drug Screen. Data for the sgs1 mgt1 strain (AID 161);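 note: 0% = growth of cultures given vehicle only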; conditions: S. cerevisiae sgs1 mgt1 strain, stronger effect = higher value
How it was run: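 Percent growth inhibition was derived by comparing compound-exposed mutant yeast with vehicle-exposed cultures. The strain carries alterations in DNA damage repair.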

[9] = NCI Yeast Anticancer Drug Screen. Data for the CLN2oe strain (AID 163);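 note: 0% = growth of vehicle-only control cultures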; conditions: S. cerevisiae CLN2oe strain, stronger effect = higher value
How it was run: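 Cells of an engineered yeast line with disturbed cell-cycle regulation are treated with compound. Inhibition of growth is then calculated relative to the vehicle-treated reference.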

[10] = NCI Yeast Anticancer Drug Screen. Data for the cln2 rad14 strain (AID 165);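 note: 0% = growth equal to vehicle treated cultures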; conditions: S. cerevisiae cln2 rad14 strain, stronger effect = higher value
How it was run: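 Strain: cln2 rad14 yeast, altered in cell cycle control and DNA damage repair. Read-out: growth inhibition vs vehicle.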

[11] = NCI Yeast Anticancer Drug Screen. Data for the bub3 strain (AID 167); conditions: S. cerevisiae bub3 mutant strain, stronger effect = higher value
How it was run: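 Readout: yeast growth inhibition, expressed relative to vehicle-only wells. The test organism is a mutant strain from a panel with lesions in DNA repair or checkpoint genes.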

[12] = NCI Yeast Anticancer Drug Screen. Data for the wt2 strain (AID 169);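 note: 0% = growth of vehicle-treated yeast cultures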; conditions: S. cerevisiae wt2 strain growth inhibition, stronger effect = higher value
How it was run: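 Growth of compound-treated yeast is measured and expressed as inhibition relative to vehicle-only controls.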

[13] = NCI Yeast Anticancer Drug Screen. Data for the mlh1 strain (AID 171);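 note: 0% = growth of vehicle-treated control cultures of the same strain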; conditions: S. cerevisiae mlh1 strain growth inhibition, stronger effect = higher value
How it was run: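 Test agents were incubated with yeast bearing a defined DNA damage repair or cell cycle control alteration; values are growth inhibition normalised to vehicle-treated cultures.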

[14] = NCI Yeast Anticancer Drug Screen. Data for the sgs1 strain (AID 173);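 note: 0% = growth of vehicle-only control cultures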; conditions: S. cerevisiae sgs1 mutant, stronger effect = higher value
How it was run: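 Strain with an altered DNA repair or cell cycle pathway exposed to compound. Growth then measured. Value = inhibition versus vehicle control.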

[15] = NCI Yeast Anticancer Drug Screen. Data for the rad18 strain (AID 177); conditions: S. cerevisiae rad18 mutant growth inhibition, stronger effect = higher value
How it was run: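 DNA-repair-defective yeast; compound treatment; growth inhibition scored against vehicle.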

[16] = at 5.0 µM (retest, dose inferred, filed as 0.5)
[17] = at 50.0 µM (retest, dose inferred, filed as 5.0)

Measured: growth inhibition

CCCCOCn1c(=O)[nH]c(=O)c2cc(Br)ccc21
active: [8]; [17] 91% | [8]; at 50.0 µM 90.2% | [10]; [17] 86% | [11]; [17] 92% | [11]; at 50.0 µM 82.2%
inactive: [1]; at 1.2 µM -35% | [1]; at 3.7 µM -45% | [1]; at 11.0 µM -30% | [1]; at 33.0 µM -6% | [1]; at 100.0 µM -10% | [2]; at 1.2 µM -37% | [2]; at 3.7 µM -18% | [2]; at 11.0 µM -58% | [2]; at 33.0 µM -44% | [2]; at 100.0 µM -39% | [3]; at 1.2 µM -59% | [3]; at 3.7 µM -71% | [3]; at 11.0 µM -50% | [3]; at 33.0 µM -61% | [3]; at 100.0 µM -92% | [4]; at 1.2 µM -52% | [4]; at 3.7 µM -36% | [4]; at 11.0 µM -47% | [4]; at 33.0 µM -32% | [4]; at 100.0 µM -32% | [5]; at 1.2 µM -35% | [5]; at 3.7 µM -26% | [5]; [16] 21% | [5]; at 11.0 µM -10% | [5]; at 33.0 µM -24% | [5]; [17] 22% | [5]; at 50.0 µM 18.7% | [5]; at 100.0 µM -15% | [6]; at 1.2 µM -1% | [6]; at 3.7 µM 6% | [6]; [16] 14% | [6]; at 11.0 µM 2% | [6]; at 33.0 µM 11% | [6]; [17] 11% | [6]; at 50.0 µM 4.05% | [6]; at 100.0 µM -5% | [7]; at 1.2 µM -22% | [7]; at 3.7 µM -50% | [7]; at 11.0 µM -39% | [7]; at 33.0 µM -35% | [7]; at 100.0 µM -42% | [8]; [16] 59% | [9]; at 1.2 µM -20% | [9]; at 3.7 µM -11% | [9]; at 11.0 µM -38% | [9]; at 33.0 µM -21% | [9]; at 100.0 µM -29% | [10]; [16] 32% | [10]; at 50.0 µM 17.8% | [11]; at 1.2 µM -46% | [11]; at 3.7 µM -36% | [11]; [16] 23% | [11]; at 11.0 µM -35% | [11]; at 33.0 µM -39% | [11]; at 100.0 µM -33% | [12]; at 1.2 µM -21% | [12]; at 3.7 µM -20% | [12]; at 11.0 µM -21% | [12]; at 33.0 µM -19% | [12]; at 100.0 µM 0% | [13]; at 1.2 µM -48% | [13]; at 3.7 µM -48% | [13]; at 11.0 µM -41% | [13]; at 33.0 µM -41% | [13]; at 100.0 µM -62% | [14]; at 1.2 µM -18% | [14]; at 3.7 µM -7% | [14]; at 11.0 µM -16% | [14]; at 33.0 µM -18% | [14]; at 100.0 µM -8% | [15]; at 1.2 µM -19% | [15]; at 3.7 µM -5% | [15]; at 11.0 µM -1% | [15]; at 33.0 µM 9% | [15]; at 100.0 µM 38%

CCOC(=O)C1N=[N+](c2ccccc2)C(=O)/C1=C\n1c(=S)[nH]c2ccc([N+](=O)[O-])cc21 (stereo not given)
inactive: [1]; at 1.2 µM 0% | [1]; at 3.7 µM 1% | [1]; at 11.0 µM 2% | [1]; at 33.0 µM 0% | [1]; at 100.0 µM 9% | [2]; at 1.2 µM 1% | [2]; at 3.7 µM 3% | [2]; at 11.0 µM 2% | [2]; at 33.0 µM 3% | [2]; at 100.0 µM 6% | [3]; at 1.2 µM 0% | [3]; at 3.7 µM 1% | [3]; at 11.0 µM 4% | [3]; at 33.0 µM 2% | [3]; at 100.0 µM 6% | [4]; at 1.2 µM -1% | [4]; at 3.7 µM -1% | [4]; at 11.0 µM 0% | [4]; at 33.0 µM -11% | [4]; at 100.0 µM 5% | [5]; at 1.2 µM -6% | [5]; at 3.7 µM -14% | [5]; [16] 21% | [5]; at 11.0 µM -18% | [5]; at 33.0 µM 3% | [5]; at 50.0 µM 5.15% | [5]; at 100.0 µM 7% | [6]; at 1.2 µM 1% | [6]; at 3.7 µM 1% | [6]; [16] 13% | [6]; at 11.0 µM 2% | [6]; at 33.0 µM 7% | [6]; at 50.0 µM 17.2% | [6]; at 100.0 µM 9% | [7]; at 1.2 µM 0% | [7]; at 3.7 µM -2% | [7]; at 11.0 µM 1% | [7]; at 33.0 µM 2% | [7]; at 100.0 µM 8% | [8]; [16] -4% | [8]; [17] 63% | [8]; at 50.0 µM 19.9% | [9]; at 1.2 µM 1% | [9]; at 3.7 µM -1% | [9]; at 11.0 µM -1% | [9]; at 33.0 µM 4% | [9]; at 100.0 µM 3% | [10]; [16] 53% | [10]; at 50.0 µM 47.9% | [11]; at 1.2 µM -7% | [11]; at 3.7 µM 1% | [11]; at 11.0 µM 1% | [11]; at 33.0 µM 3% | [11]; at 50.0 µM 20.8% | [11]; at 100.0 µM 3%
active: [5]; [17] 94% | [6]; [17] 96% | [10]; [17] 95% | [11]; [16] 97% | [11]; [17] 99%
